Experimental data as given in PubChem BioAssay (EPA / NIEHS).
The source made the active and inactive calls. How the source made its calls: active means hit-call score of the fitted dose curve at least 0.9, where 1 is the maximum; inactive means score below 0.9.

Assay: ATG_NF_kB_CIS: Attagene CIS-FACTORIAL HepG2 Assay for human Nuclear Factor Kappa B (NF-kB) (AID 2282991)
Conditions: HepG2 Attagene cis-factorial NF-kB reporter mRNA; actives raise or lower the signal
Description: ATG_CIS is a cell-based, multiplexed-readout assay that uses HepG2, a human liver cell line, with measurements taken at 24 hours after chemical dosing in a 24-well plate.ATG_NF_kB_CIS is one of 52 assay component(s) measured or calculated from the ATG_CIS assay. It is designed to make measurements of mRNA induction, a form of inducible reporter, as detected with fluorescence intensity signals by Reverse transcription polymerase chain reaction (RT-PCR) and Capillary electrophoresis technology.Data from the assay component ATG_NF_kB_CIS was analyzed into 1 assay endpoint. This assay endpoint, ATG_NF_kB_CIS, was analyzed with bidirectional fitting relative to DMSO as the negative control and baseline of activity. Using a type of inducible reporter, measures of mRNA for gain or loss-of-signal activity can be used to understand the reporter gene at the transcription factor-level as they relate to the gene NFKB1. Furthermore, this assay endpoint can be referred to as a primary readout, because this assay has produced multiple assay endpoints where this one serves a reporter gene function. To generalize the intended target to other relatable targets, this assay endpoint is annotated to the dna binding intended target family, where the subfamily is NF-kappa B.
Human liver HepG2 cells are transiently transfected with multiple reporter transcription units (MRTUs) in 6-well plates using FuGene 6 reagent (Roche; 3 ml FuGene/1 mg DNA). The MRTU constructs are regulated by a cis-regulating element (promoter). […] A major difference between the CIS and TRANS system is that in CIS activities of endogenous TFs are measured, whereas the TRANS assay evaluates changes in activities of exogenous, chimeric NR-Gal4 proteins. […] At the end of 24 hour incubation, total RNA was isolated using TriZol reagent (Invitrogen). The isolated RNA is then reverse-transcribed using oligo(dT) primer and Mo-MLV reverse transcriptase (Invitrogen) with DNAse I (Ambion) treatment for 30 min. The one-tenth of the produced cDNA was amplified by PCR using Taq DNA polymerase (Invitrogen) and two reporter sequence-specific primers. The PCR products were fluorescently labeled by primer extension with 6-arboxyfluorescein (6-FAM) 5'-labeled reporter sequence-specific primer (2 min at 95 C, 20 s at 68 C and 10 min at 72 C) and these products were digested with 5U of HpaI (New England Biolabs) for 2h at 37 C. The fragments were purified using Qiaquick PCR columns (Qiagen), analyzed on an ABI 3130xL genetic analyzer (Applied Biosystems) with peak positions identified by using a set of X-rhodamine (ROX)-labeled MapMarker1000 molecular weight standards (BioVentures). The raw capillary electrophoresis data was processed using Attagraph software (Attagene).

AC50, active:
COc1ccc(Nc2ccccc2)c(C)c1 151 µM, CC1=CCC2C(C1)C2(C)C (stereo not given) 49.1 µM

outcome, inactive:
O=C(Oc1ccccc1)c1ccc(O)cc1, Nc1cc(N)cc(C(=O)O)c1, C[C@H]1C[C@H]2[C@@H]3CCC4=CC(=O)C=C[C@]4(C)[C@@]3(F)[C@@H](O)C[C@]2(C)[C@@]1(O)C(=O)COP(=O)(O)O, CCCCOCCOCCSC#N, O=Cc1ccc(Cl)c([N+](=O)[O-])c1, CC1CC(OC(=O)c2ccccc2O)CC(C)(C)C1 (stereo not given), CC(C)OP(=O)(CP(=O)(OC(C)C)OC(C)C)OC(C)C, Cc1ccc(Nc2ccc(O)c3c2C(=O)c2ccccc2C3=O)cc1, CCCCCCCCCCCCCCCCCC(=O)OCC(CC)CCCC (stereo not given), COCCCOc1ccnc(CS(=O)c2nc3ccccc3[nH]2)c1C (stereo not given), OC1C(O)C(O)C(O)C(O)C1O (stereo not given), CCC(C)CCCC(C)(C)O (stereo not given), COc1c(Cl)c(Cl)c(Cl)c(Cl)c1Cl, CCCCC(CC)COCCC#N (stereo not given), CC(C)Oc1ccccc1O, Fc1c(F)c(F)c(Br)c(F)c1F, CCCC1CCC(=O)O1 (stereo not given), CCC(=O)OCCC(C)CCC=C(C)C (stereo not given), c1ccc2c(c1)c1cccc3ccc4cccc2c4c31, ClCCCl, Nc1ccc(F)c([N+](=O)[O-])c1, c1ccc2sc(SN(C3CCCCC3)C3CCCCC3)nc2c1, Nc1cc([N+](=O)[O-])ccc1Cl, CC1CCC(C(C)(C)O)CC1 (stereo not given), COc1cc(C=O)ccc1OC(=O)C(C)C, c1ccc2[nH]ccc2c1, NCCNCCN, CCCCCCOC(=O)CCCCC, CC(=O)OCCC(C)CC(C)(C)C (stereo not given), CSc1nc(NC2CC2)nc(NC(C)(C)C)n1, C/C=C(\C)C(=O)OCc1ccccc1, CC(=O)c1c(C)cc(C(C)(C)C)cc1C, COC(=O)C1=C(C)NC(C)=C(C(=O)OCCN(C)Cc2ccccc2)C1c1cccc([N+](=O)[O-])c1 (stereo not given), CCCCCOC(=O)CCC, CCCCCC=CCC(=O)OC, CC1=CC(=O)NS(=O)(=O)O1, Cc1ccc(C=O)s1, NC(=O)Nc1ccc(Cl)cc1
